Results: PubChem BioAssay (Tox21)
Inconclusive results are not listed. Calls of active or inactive are those of the source. The call rests on the fitted dose curve; in most records, active means well fitted cell-killing curve with a large enough effect in the repeat runs; inconclusive means weak or mixed curves; inactive means flat fitted curve, though single readings scatter.

experiment: qHTS RealTime-Glo MT Cell Viability Assay in HepG2 cells - 24 hour (AID 1224867); conditions: RealTime-Glo luminescence; series mostly up to 76.8 µM; activity change, negative = cytotoxicity: at the top concentration; further: nearly all actives have a fitted effect of over 50% in size
Text: U.S. Tox21 Program National Center for Advancing Translational Sciences [NCATS] NIH Chemical Genomics Center [NCGC] U.S. Environmental Protection Agency [EPA] National Institutes of Environmental Health Sciences [NIEHS] National Toxicology Program [NTP] U.S. Food and Drug Administration [FDA] Tox21 Assay Overview: Measure of cell viability is critical in the cell-base assay. Analysis of cell viability is necessary for the characterization of cell responses to cytotoxic drugs and environmental stress. A RealTime-Glo MT Cell Viability Assay to monitor cell viability in real time of continues cell culture during 40 hours of compound treatment was used to screen Tox21 10K library compounds in HepG2 cells. The RealTime-Glo MT Cell Viability Assay is a nonlytic, homogeneous, bioluminescent method to measure cell viability in real time using a simple, plate-based method. The assay involves adding NanoLuc luciferase and a cell-permeant prosubstrate to cells in culture. Viable cells reduce the proprietary prosubstrate to generate a substrate for NanoLuc luciferase. This substrate diffuses from cells into the surrounding culture medium, where it is rapidly used by the NanoLuc Enzyme to produce a luminescent signal. The signal correlates with the number of viable cells, making the assay well suited for cytotoxicity studies.
Tox21 Assay Protocol Summary: The mixture of HepG2 cell suspension and reagents were dispensed at 600cells/6 ul/well in 1536-well tissue culture treated black solid bottom plates using a Multidrop dispenser. After the assay plates were incubated at a 37 C/5% CO2 incubator for 5 hours, 23 nL of compounds dissolved in DMSO, positive and negative controls was transferred to the assay plate by a pintool work station. The plates were incubated at 37 C for 40 hours. The luminescence intensity were measured at 0h, 8h, 16h, 24h, 32h and 40h time points using ViewLux plate reader during compound treatment.
On the % scale 0 is the no-effect control and ±100 the full control effect; potency means the concentration at half of the fitted maximal effect.

SMILES	activity change, negative = cytotoxicity	Potency
COc1cnc(OC)n2nc(NS(=O)(=O)c3c(OCC(F)F)cccc3C(F)(F)F)nc12	5.66% (inactive)	
C[C@]12CC[C@H]3[C@@H](CCC4=CC(=O)CC[C@@H]43)[C@@H]1CC[C@@H]2OC(=O)CCc1ccco1	-11.2% [at 35.3 µM] (inactive)	
CCCCn1cc[n+](C)c1 (tested in a mixture with another compound)	-0.67% (inactive)	
C=CCBr	0.144% (inactive)	
O=C(O)CCCCCCNC1c2ccccc2CCc2ccccc21	4.83% [at 35.3 µM] (inactive)	
CN1C2CCC(C)(C)C1CC(OC(=O)C(O)(c1cccs1)c1cccs1)C2 (stereo not given)	-4.29% [at 35.3 µM] (inactive)	
CCCCC(CC)COC(=O)OOC(C)(C)C (stereo not given)	-7.26% (inactive)	
c1ccc(N=NNc2ccccc2)cc1		inactive
CC(Cc1ccccc1)N(C)Cc1ccco1 (stereo not given)	-0.123% [at 35.3 µM] (inactive)	
COC(=O)c1cc(Oc2ccc(Cl)cc2Cl)ccc1[N+](=O)[O-]	-16.9% (inactive)	
O=S(=O)(NS(=O)(=O)C(F)(F)F)C(F)(F)F	-19.9% (inactive)	
c1cc[n+]2c(c1)-c1cccc[n+]1CC2	2.75% [at 35.3 µM] (inactive)	
CC(C)[C@@H](Nc1ccc(C(F)(F)F)cc1Cl)C(=O)OC(C#N)c1cccc(Oc2ccccc2)c1 (stereo not given in full)	-0.149% (inactive)	
CC[C@]1(O)CC[C@H]2[C@@H]3CCC4=CCCC[C@@H]4[C@H]3CC[C@@]21C	-6.05% [at 35.3 µM] (inactive)	
CCO/N=C(\CC)C1=C(O)CC(c2c(C)cc(C)cc2C)CC1=O (stereo not given)	5.83% (inactive)	
CN/C(=N\[N+](=O)[O-])NCc1cnc(Cl)s1	-2.51% (inactive)	
c1ccc2nc(N3CCNCC3)ccc2c1	-9.53% [at 35.3 µM] (inactive)	
N#CSCc1ccccc1	-3.72% (inactive)	
Brc1ccc(Oc2ccc(Br)cc2Br)c(Br)c1	-4.19% (inactive)	
CC(=O)[O-].CC(=O)[O-].[Co+2]	1.97% (inactive)	

SMILES	activity change, negative = cytotoxicity	Potency
CNC(=O)O/N=C(\C)C(C)S(C)(=O)=O (stereo not given)	-8% [at 725 µM] (inactive)	
CC(=O)[O-].CC(=O)[O-].O.O.O.[Pb+2]	-16.2% (inactive)	
CCOC(=O)Cc1ccccc1	2.85% (inactive)	
N#Cc1c[nH]cc1-c1cccc2c1OC(F)(F)O2	-10.6% (inactive)	
O=C(O)[C@H](O)[C@@H](O)C(=O)O	0.663% (inactive)	
C[N+]1(C)[C@@H]2CC[C@H]1CC(OC(=O)C(CO)c1ccccc1)C2 (stereo not given in full)	-16.7% [at 35.3 µM] (inactive)	
O=Cc1ccccc1	2.24% (inactive)	
[Cl][Hg][c]1ccccc1		2.75 µM (active)
Clc1ccc(C(c2ccc(Cl)cc2)C(Cl)Cl)cc1	-7.94% (inactive)	
O=[N+]([O-])c1ccc(Cl)c(Cl)c1Cl	3.58% (inactive)	
CCC(C)Br (stereo not given)	-0.61% (inactive)	
Oc1cc(Cl)cc(Cl)c1	-4.8% (inactive)	
CN	0.529% (inactive)	
CCOP(=O)(OCC)Oc1nc(Cl)c(Cl)cc1Cl	-8.39% (inactive)	
N#CCCl	-12.3% (inactive)	
COc1ccc2[nH]cc(CCN(C(C)C)C(C)C)c2c1	-3.53% (inactive)	
CCC[CH2][Sn]([CH2]CCC)([CH2]CCC)[CH2]CCC		6.16 µM (active)
CCN(CC)CCN1C(=O)CN=C(c2ccccc2F)c2cc(Cl)ccc21	-2.68% [at 35.3 µM] (inactive)	
CCCN	2.2% (inactive)	
CCC(OC(C)=O)C(CC(C)NC)(c1ccccc1)c1ccccc1 (stereo not given)		62.2 µM (active)
